# Measured values from the OligoGym collection.
# What was measured:
# Assay in all cases: pooled miR-30 sensor sort-seq; sequence = guide strand
# Details in all cases: shRNA
# XAGE3 = molecular target: XAGE3
# XCL2 = molecular target: XCL2
# XAGE5 = molecular target: XAGE5
# XKR5 = molecular target: XKR5
# YARS = molecular target: YARS
# YWHAG = molecular target: YWHAG
# ZBTB9 = molecular target: ZBTB9
# ZDHHC20 = molecular target: ZDHHC20
# ZC3H13 = molecular target: ZC3H13
# ZDHHC14 = molecular target: ZDHHC14
# ZBTB8A = molecular target: ZBTB8A
# ZDHHC6 = molecular target: ZDHHC6
# ZMAT5 = molecular target: ZMAT5
# ZNF169 = molecular target: ZNF169
# ZNF384 = molecular target: ZNF384
# ZNF428 = molecular target: ZNF428
# ZNF480 = molecular target: ZNF480
# ZNF512B = molecular target: ZNF512B
# ZNF471 = molecular target: ZNF471
# ZNF592 = molecular target: ZNF592
# ZNF836 = molecular target: ZNF836
# Note: reference of the scale not given here.
sequence,measurement,setting,value
TCTCTCTCCTGACCAGGTGCAG,sensor-assay potency score (higher = more potent),XAGE3,-1.38
TCTGCTAACTGGCAGTCGCTGG,sensor-assay potency score (higher = more potent),XCL2,-0.99
TATAATCTCAGTCCATGAGGGT,sensor-assay potency score (higher = more potent),XCL2,-0.365
TTAGGCACTTGAATCTCAGCTG,sensor-assay potency score (higher = more potent),XAGE5,0.649
TCATCTTCTCTCTTCTGACCAG,sensor-assay potency score (higher = more potent),XAGE5,-0.307
TTGAGTCTCAGCTGCACCCTGA,sensor-assay potency score (higher = more potent),XAGE3,-0.3
TTTCAGTTGGTGGTTCTTCTTG,sensor-assay potency score (higher = more potent),XAGE5,-0.699
TGATCTTCTTCTCTCTCCTGAC,sensor-assay potency score (higher = more potent),XAGE3,-1.05
TAAATTACCAGTGAGACACTGC,sensor-assay potency score (higher = more potent),XKR5,0.68
TAGTGTGTACTCTTTGCTGAGC,sensor-assay potency score (higher = more potent),YARS,-0.796
TCTAGTGTGTACTCTTTGCTGA,sensor-assay potency score (higher = more potent),YARS,0.0358
TGAATCTACAGAACAGTCCAGA,sensor-assay potency score (higher = more potent),YWHAG,0.0332
TTCGCTGTAGGCCTTCTCGGAG,sensor-assay potency score (higher = more potent),YWHAG,-0.969
TTTTGCTCTAACTCTTCTCTCA,sensor-assay potency score (higher = more potent),ZBTB9,-0.273
TTTAAGTAACTGCAAGTCCCAC,sensor-assay potency score (higher = more potent),ZBTB9,-0.539
TTGTTGTCTTTCTTGGCTGAAT,sensor-assay potency score (higher = more potent),ZDHHC20,-1.21
TATAATTGCTGCTATAACCTTT,sensor-assay potency score (higher = more potent),ZC3H13,-0.316
TTGGTCGCACATGTCACTCTGT,sensor-assay potency score (higher = more potent),ZDHHC14,0.506
TTGATCTAACCACTTCTGGTGA,sensor-assay potency score (higher = more potent),ZC3H13,-0.291
TTTGTTGTCTGGTTGGAGCTGA,sensor-assay potency score (higher = more potent),ZDHHC14,0.539
TTATAAAGTACTCTAAAACTGT,sensor-assay potency score (higher = more potent),ZDHHC20,-0.589
TAGACTTTCTTAGAGAAGGTGA,sensor-assay potency score (higher = more potent),ZC3H13,0.611
TCGGCTTCAATGACACTCGGTA,sensor-assay potency score (higher = more potent),ZBTB9,-0.397
TAAAACATTTACCACTGTCTTT,sensor-assay potency score (higher = more potent),ZBTB9,-1.1
TAAATAATTGAAAATCTGGTTT,sensor-assay potency score (higher = more potent),ZBTB9,-0.887
TTTCAGGATAGCTACTTCGAGT,sensor-assay potency score (higher = more potent),ZC3H13,-1.23
TTCATTTCTATAGCGCTTCTTT,sensor-assay potency score (higher = more potent),ZC3H13,-0.352
TTGAGGTCGTACAACTTGGCTC,sensor-assay potency score (higher = more potent),ZC3H13,-0.282
TTAGGAATCCTGTTTGCTGTGA,sensor-assay potency score (higher = more potent),ZDHHC14,0.039
TAACACTGCTTTATGAGCCCTA,sensor-assay potency score (higher = more potent),ZBTB9,-0.401
TTTTGATCTAACCACTTCTGGT,sensor-assay potency score (higher = more potent),ZC3H13,-0.785
TTGGAGCTGATCAAGTAGGTGT,sensor-assay potency score (higher = more potent),ZDHHC14,0.206
TCACAAAATACATCTTGCCTGC,sensor-assay potency score (higher = more potent),ZBTB8A,-0.43
TTTGCGATATCTATTTGCCTTT,sensor-assay potency score (higher = more potent),ZDHHC14,-0.604
TTGATGATGACTTCTTTGGTTC,sensor-assay potency score (higher = more potent),ZDHHC14,-0.541
TTGTTCTTCATTCTTTCTCTAA,sensor-assay potency score (higher = more potent),ZC3H13,-0.618
TTGGATTCCTATCTTCTCGGAT,sensor-assay potency score (higher = more potent),ZC3H13,0.12
TAAAGTACTCTAAAACTGTTGC,sensor-assay potency score (higher = more potent),ZDHHC20,0.215
TTACCTCTTTTATTTGACCAGG,sensor-assay potency score (higher = more potent),ZDHHC14,-0.803
TTTCTGAGCACTGATCTACTAC,sensor-assay potency score (higher = more potent),ZBTB9,-0.637
TTGGACAAGTAGAACTCTTTGG,sensor-assay potency score (higher = more potent),ZDHHC20,-0.323
TATTCCAACATCATCCTCTTTC,sensor-assay potency score (higher = more potent),ZC3H13,0.216
TAATTCTCTAAGAATTTCTGAG,sensor-assay potency score (higher = more potent),ZBTB9,-0.361
TAGTAGCATAACACATAAGTGC,sensor-assay potency score (higher = more potent),ZDHHC14,-0.719
TGAGCACTGATCTACTACCTGC,sensor-assay potency score (higher = more potent),ZBTB9,-0.24
TATAGATAGGTAAAGCTCTTGC,sensor-assay potency score (higher = more potent),ZDHHC20,-0.117
TTCTCGGATCTCTTCTCGCTTT,sensor-assay potency score (higher = more potent),ZC3H13,-0.478
TTACAGAAGAACTTGTTTCTTC,sensor-assay potency score (higher = more potent),ZDHHC14,0.472
TTGAACTCTCTTTCCTTTCTGG,sensor-assay potency score (higher = more potent),ZC3H13,0.745
TTGAGTTTCCACATCTGCCAGG,sensor-assay potency score (higher = more potent),ZBTB9,-0.504
TTGCAGTCTGGCCACAAGCGTC,sensor-assay potency score (higher = more potent),ZDHHC14,-1.44
TTAAGCTGTAAATCAAATGTAT,sensor-assay potency score (higher = more potent),ZBTB9,-0.457
TTAATGTAGAAGATTTTGGGGG,sensor-assay potency score (higher = more potent),ZBTB9,-0.261
TTGGTAACCACAACAGTTGTTG,sensor-assay potency score (higher = more potent),ZDHHC6,-0.394
TTTGTCTCCATATAACCAGTAT,sensor-assay potency score (higher = more potent),ZDHHC6,-0.758
ATCTCGGAACATGTCGTACCAG,sensor-assay potency score (higher = more potent),ZMAT5,-1.24
TAAGGTGTGACTTCTGGCCAAG,sensor-assay potency score (higher = more potent),ZNF169,-0.969
TTGAGCCTGAGCCTGAGCCTGG,sensor-assay potency score (higher = more potent),ZNF384,-0.986
TTGGACTCTGTGTCCATACTGA,sensor-assay potency score (higher = more potent),ZNF384,-0.198
TCATCTTCTTCCAAGCTGGCGT,sensor-assay potency score (higher = more potent),ZNF428,-0.345
TTCATCTGGAAATAGCTCCAGT,sensor-assay potency score (higher = more potent),ZNF480,0.626
TCATCATCTTCTTCCAAGCTGG,sensor-assay potency score (higher = more potent),ZNF428,-0.45
TTTCAACTTGATTACATCCATT,sensor-assay potency score (higher = more potent),ZNF480,-1.17
TTAGTGATAACTTGTGTCTGAA,sensor-assay potency score (higher = more potent),ZNF480,-0.0434
TGAATCAGAGGAATGCTCGGGG,sensor-assay potency score (higher = more potent),ZNF428,0.32
ATATTCAGGATCGTCAGTGGTC,sensor-assay potency score (higher = more potent),ZNF428,-0.14
TTTTTCTTCCCTTCTGTCTTGT,sensor-assay potency score (higher = more potent),ZNF512B,0.00205
TTAAGGATAACTTTCTTCTGAA,sensor-assay potency score (higher = more potent),ZNF471,-0.561
ATCTTGTTGATGAACATTGTGT,sensor-assay potency score (higher = more potent),ZNF384,-0.823
TTTGCCAGTGTGACATCTCTGA,sensor-assay potency score (higher = more potent),ZNF471,-0.159
TACTCTTTGATGCTGAGTGAGT,sensor-assay potency score (higher = more potent),ZNF471,-0.705
TAAGACAACACAGACCGGCAGT,sensor-assay potency score (higher = more potent),ZNF428,0.279
TTGATGAACATTGTGTTCTCGA,sensor-assay potency score (higher = more potent),ZNF384,0.78
TTGATGTTGAGTAAGATTGGAA,sensor-assay potency score (higher = more potent),ZNF471,-0.353
TGAATTGTAACTAAAAACCTTG,sensor-assay potency score (higher = more potent),ZNF480,-0.76
TTGGAGTAGAATGTCAGTGAGC,sensor-assay potency score (higher = more potent),ZNF384,-0.969
TAACTTTCTTCTGAACGCCTTC,sensor-assay potency score (higher = more potent),ZNF471,-0.31
TAATTGGTTTGTCTTCTGCATT,sensor-assay potency score (higher = more potent),ZNF480,-1.51
TTGATGTTTAGTAAGGCTGGAA,sensor-assay potency score (higher = more potent),ZNF480,-0.447
TTCTCTAAGGTGTACTTTCTGT,sensor-assay potency score (higher = more potent),ZNF480,-0.808
TTCCTCTTCGGAGTCCGGCTCT,sensor-assay potency score (higher = more potent),ZNF428,-0.361
TCTAAGACAACACAGACCGGCA,sensor-assay potency score (higher = more potent),ZNF428,-0.807
TTGAATTGTAACTAAAAACCTT,sensor-assay potency score (higher = more potent),ZNF480,-0.157
TCTGAGAGAGTGTATTCTGAAT,sensor-assay potency score (higher = more potent),ZNF428,-1.43
ATTTGTATGGTCTATCACCAGT,sensor-assay potency score (higher = more potent),ZNF384,-0.958
TTCTCCAACATCATACTCCTGT,sensor-assay potency score (higher = more potent),ZNF471,0.565
TTCTTCCTCTTCGGAGTCCGGC,sensor-assay potency score (higher = more potent),ZNF428,-1.03
TCACCTTGTAGCCAGGATCATA,sensor-assay potency score (higher = more potent),ZNF428,-1.68
AATGTCAGTGAGCACATCCGGC,sensor-assay potency score (higher = more potent),ZNF384,-0.852
TTCTAAGACAACACAGACCGGC,sensor-assay potency score (higher = more potent),ZNF428,0.28
TAACTTGTGTCTGAATGCCTTG,sensor-assay potency score (higher = more potent),ZNF480,-0.708
TTTCTGATGTCGTACAAGGAGC,sensor-assay potency score (higher = more potent),ZNF480,-1.17
AGAGAGTGTATTCTGAATCAGA,sensor-assay potency score (higher = more potent),ZNF428,-1.95
TAAACATCTCATGACTTCCCAT,sensor-assay potency score (higher = more potent),ZNF471,-0.174
TTCTCTGATGTACAGTACGGGA,sensor-assay potency score (higher = more potent),ZNF471,-1.32
TGTGACATCTCTGATGTCGAGC,sensor-assay potency score (higher = more potent),ZNF471,-0.679
TTTCTTGTGTTTTATTACCATA,sensor-assay potency score (higher = more potent),ZNF471,-1.3
TTAGTGACACTAGCCACTCTTT,sensor-assay potency score (higher = more potent),ZNF592,-0.994
TTGAACTCCAAAGCTTCCCCGA,sensor-assay potency score (higher = more potent),ZNF592,-0.465
TTTCTCTGTAGTATGTACCATC,sensor-assay potency score (higher = more potent),ZNF836,-0.51
